RORgamma inh: qHTS for inhibitors of ROR gamma transcriptional activity. AID 2551, 2010. Nuclear receptor ROR-gamma (Mus musculus), P51450. Drosophila S2 Gal4-RORgamma UAS-luciferase reporter, 20 h. 5.4% of 310,000 active. Potency, µM (titrated, usually from 53.6 µM), most hits filed as inhibitors; note: nearly all actives have a fitted effect of over 60% in size
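Using a luciferase readout, inhibitors were identified by reduced reporter activity in Drosophila cells coexpressing a copper-inducible Gal4–ROR gamma fusion and UAS-driven Photinus luciferase, incubated 20 hr after 700 uM copper sulfate.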
PKM2 activator: qHTS Assay for Activators of Human Muscle isoform 2 Pyruvate Kinase; purified PKM2, Kinase-Glo ATP luminescence, activation; response scale: 0% is enzyme alone, no compound; Potency, µM (series often up to 57.5 µM), hits mostly activators; 0.34% of 260,000 active; AID 1631, 2009; note: nearly all actives have a fitted effect of over 55% in size
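hPK-M2, >95% pure; 0.1 mM ADP / 0.5 mM PEP final; imidazole pH7.2 buffer w/ 7 mM MgCl2, 50 mM KCl; 1 h RT; Kinase-Glo lum. Intermediate enzyme activity for dual inhibitor/activator qHTS.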
CtBP-E1A inh: qHTS Assay for Inhibitors of the CtBP/E1A Interaction; CtBP / adenovirus E1A interaction (AlphaScreen); AlphaScreen GST-E1A/His-CtBP binding, 1536-well; active compounds read low; activity change, % (test concentration not listed); 0.49% of 340,000 active; AID 651724, 2012; in the data active = activity change below about -65%; inconclusive = mostly about -30% to -63%
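GST-E1A and His-tagged CtBP (125 nM each as 5X stock) were preincubated with pin-transferred compound for 2 h at 37 °C in the dark, then glutathione donor and nickel acceptor beads were added for 1 h before AlphaScreen reading.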
Six1-Eya2 blk: qHTS Assay for Inhibitors of the Six1/Eya2 Interaction; 0.56% of 360,000 active; AlphaScreen GST-Six1/His-Eya2 binding, biochemical; active compounds read low; Homeobox protein SIX1 (Homo sapiens) + Protein phosphatase EYA2 (Homo sapiens), …; AID 651725, 2012; activity change, % (concentration not given with the values); in the data active = activity change below about -65%; inconclusive = mostly about -30% to -63%
Target sequence (O00167 whole entry, looked up): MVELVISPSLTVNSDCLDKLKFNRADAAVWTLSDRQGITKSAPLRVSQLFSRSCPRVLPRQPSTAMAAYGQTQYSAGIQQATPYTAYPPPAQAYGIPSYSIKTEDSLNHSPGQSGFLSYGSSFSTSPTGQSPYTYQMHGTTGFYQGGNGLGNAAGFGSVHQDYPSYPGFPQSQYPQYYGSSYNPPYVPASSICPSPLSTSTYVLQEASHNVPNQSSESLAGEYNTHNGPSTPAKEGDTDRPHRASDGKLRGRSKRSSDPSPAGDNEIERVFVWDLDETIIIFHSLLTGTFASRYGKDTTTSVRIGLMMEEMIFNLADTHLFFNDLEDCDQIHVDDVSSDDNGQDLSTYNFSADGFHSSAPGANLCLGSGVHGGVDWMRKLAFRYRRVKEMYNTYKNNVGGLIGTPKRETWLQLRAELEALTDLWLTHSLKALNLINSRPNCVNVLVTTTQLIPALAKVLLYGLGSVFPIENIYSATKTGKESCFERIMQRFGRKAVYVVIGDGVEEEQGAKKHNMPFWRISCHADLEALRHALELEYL
Target sequence (Q15475 whole entry, looked up): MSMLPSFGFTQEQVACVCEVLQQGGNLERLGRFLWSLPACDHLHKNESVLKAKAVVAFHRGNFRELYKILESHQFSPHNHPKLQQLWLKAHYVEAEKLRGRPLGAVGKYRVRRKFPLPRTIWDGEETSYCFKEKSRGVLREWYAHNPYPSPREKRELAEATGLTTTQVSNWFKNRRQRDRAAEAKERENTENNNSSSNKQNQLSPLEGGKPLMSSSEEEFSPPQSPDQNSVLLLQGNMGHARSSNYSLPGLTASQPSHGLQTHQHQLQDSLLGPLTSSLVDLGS
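AlphaScreen with GST-Six1 and His-Eya2 (5X mix: 250 nM and 500 nM), glutathione donor and nickel acceptor beads; buffer 50 mM Tris pH 8.0, 300 mM NaCl, 1 mM TCEP; 1 h at 37 C in the dark.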
Gal4-VP16 FLuc: VP16 counterscreen qHTS for inhibitors of ROR gamma transcriptional activity. Drosophila S2 Gal4-VP16 UAS-luciferase, luminescence, 20 h. Potency, µM (titrated, usually from 53.6 µM), most hits filed as inhibitors. 3.5% of 310,000 active. AID 2546, 2010;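 note: Gal4-VP16 expression switched on by copper sulfate through the metallothionein promoter; nearly all actives have a fitted effect of over 50% in size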
Each line names hits and unclear results; the compound was inactive in the other large screens. Compounds with a hit are over-represented: about 5.6% of the library has one in this group of screens. Unless noted, calls come from the whole dose curve; as a rule, active = well fitted curve in the direction sought with a large enough effect; inconclusive = small, poorly fitted or top-dose-only effect, or another doubt; inactive = no such curve, though single readings can be large; an effect the other way counts as inactive or inconclusive.

Cc1ccc(-c2nc3cc(C)c(Br)c(C)n3c2CC(C)(C)C)cc1	none (no result: RORgamma inh, PKM2 activator, Gal4-VP16 FLuc)
CCCCCCCCCCCCCCC(O)C[N+](C)(CCO)CCO (stereo not drawn)	none (no result: RORgamma inh, PKM2 activator, Gal4-VP16 FLuc)
O=C(Nc1nnc(SCC(=O)N2CCCc3ccccc32)s1)c1ccc2ccccc2c1	RORgamma inh 6.3µM, Gal4-VP16 FLuc 5.6µM
COc1cc(/C=N/NC(=O)CCN2CCN(c3ccccc3)CC2)cc(OC)c1OC	CtBP-E1A inh -80, Six1-Eya2 blk -82
Cc1ccc(C)c(-c2cc(C(=O)NC3CC3)c3ccccc3n2)c1	none (no result: PKM2 activator)
CC(C)C[C@H](NC(=O)c1nc[nH]c1C(=O)NCCCCCN)C(=O)OCc1ccccc1	none (no result: RORgamma inh, PKM2 activator, Gal4-VP16 FLuc)
CCn1c(COc2cccc(C)c2)nc2ccccc21	RORgamma inh 10µM, Gal4-VP16 FLuc inconclusive
COc1cc(/C=C/[N+](=O)[O-])ccc1OC(=O)c1cc2ccccc2oc1=O	RORgamma inh 15.8µM, Gal4-VP16 FLuc 7.08µM
CCc1nnc(SC(C)C(=O)Nc2nccs2)n1C (stereo not drawn)	none
Clc1ccc(SCc2cn3ccccc3n2)cc1	RORgamma inh 8.9µM
CCOC(=O)c1cnc2c(OC)cccc2c1Nc1ccc2c(c1)OCCO2	RORgamma inh 15.8µM, Gal4-VP16 FLuc 17.8µM
CNC(=O)COc1ccc(Cl)c2cccnc12	PKM2 activator inconclusive (no result: CtBP-E1A inh)
Cc1ccc2nc(/C=C/c3cccc(F)c3)ccc2c1	RORgamma inh 10µM
OC1OC[C@H](O)[C@@H](O)[C@@H]1O (stereo partly drawn)	none (no result: PKM2 activator, CtBP-E1A inh, Six1-Eya2 blk)
Cc1cc(NC(=O)c2cccc(COc3ccc(Br)cc3)c2)no1	RORgamma inh 7.1µM, Gal4-VP16 FLuc inconclusive
N#C/C(=C\c1ccccc1[N+](=O)[O-])C(=O)NC1CCCCC1	RORgamma inh inconclusive, Gal4-VP16 FLuc 8.9µM
CC1=CC[C@@]2(CO)COC(c3ccccc3O)C1C2 (stereo partly drawn)	none (no result: PKM2 activator, CtBP-E1A inh, Six1-Eya2 blk)
CC(C)c1nnc(NC(=O)c2sc3ccccc3c2Cl)s1	RORgamma inh 8.9µM, Gal4-VP16 FLuc inconclusive
CN(C)c1ccc(N=Nc2ccccc2C(=O)OCC(=O)NCC2CCCCC2)cc1	CtBP-E1A inh -68, Six1-Eya2 blk -74
CCCCn1c(N)c(N(CCOC)C(=O)CC(NC(=O)c2ccccc2Cl)c2ccccc2)c(=O)[nH]c1=O (stereo not drawn)	none (no result: RORgamma inh, PKM2 activator, Gal4-VP16 FLuc)
Cc1nn(C)cc1/C=N\NC(=O)c1ccc2c(c1)c(C)c(C)n2Cc1ccccc1	RORgamma inh 16µM, Gal4-VP16 FLuc inconclusive
CCOC(=O)C1CCCN(C(=O)c2cccc([N+](=O)[O-])c2C)C1 (stereo not drawn)	none (no result: CtBP-E1A inh)
CC(C)(C)c1ccc(-c2cc(-c3ccccc3O)[nH]n2)cc1	RORgamma inh inconclusive, Gal4-VP16 FLuc 7.08µM
O=C(c1ccc(Cl)c(S(=O)(=O)N2CCCCC2)c1)N1CCCC(C(F)(F)F)C1 (stereo not drawn)	none (no result: RORgamma inh, PKM2 activator, Gal4-VP16 FLuc)
CCN(CC)C(=O)c1sc2nc(-c3ccccn3)[nH]c(=O)c2c1C	CtBP-E1A inh -88, Six1-Eya2 blk -90 (no result: RORgamma inh, PKM2 activator, Gal4-VP16 FLuc)
Oc1ccc(Br)cc1CNc1ccccn1	none
CCC(C)(C)C(=O)O[C@@H]1C[C@@H](C)C=C2C=C[C@H](C)[C@H](CC[C@@H]3C[C@@H](O)CC(=O)O3)[C@H]21	Gal4-VP16 FLuc inconclusive (no result: PKM2 activator, CtBP-E1A inh, Six1-Eya2 blk)
COc1ccc(N=Nc2n(C)c3ccccc3[n+]2C)cc1	RORgamma inh 1.1µM, Gal4-VP16 FLuc 2µM (no result: CtBP-E1A inh, Six1-Eya2 blk)
CN1CCN(C(=O)c2ccccc2NC(=O)c2ccccc2)CC1	none
Cc1sc(N/N=C/c2cccnc2)nc1-c1ccccc1	none
Cc1ccc2nc(N(CCCN(C)C)C(=O)c3ccc(S(=O)(=O)N4CCc5ccccc5C4)cc3)sc2c1	RORgamma inh 10µM, CtBP-E1A inh inconclusive, Six1-Eya2 blk inconclusive, Gal4-VP16 FLuc 12.6µM
COCCNC(=O)C1(C)CCCN(C(=O)c2cccnc2SC)C1 (stereo not drawn)	none (no result: RORgamma inh, PKM2 activator, Gal4-VP16 FLuc)
O=C(/C=C/c1ccccc1)NCCS(=O)(=O)N1CCN(c2ccc(F)cc2)CC1	none (no result: RORgamma inh, PKM2 activator, Gal4-VP16 FLuc)
CC(NC(=O)c1cccs1)c1n[nH]c(=S)n1C (stereo not drawn)	none
COc1ccc(-c2nc(N)ncc2-c2csc(C)n2)c(O)c1OC	none
Cc1ccc(NC(=O)c2nc(S(=O)(=O)Cc3ccccc3)ncc2Cl)cc1	RORgamma inh inconclusive, Gal4-VP16 FLuc 2.2µM (no result: PKM2 activator)
CCc1ccccc1Oc1nc(NCCOC)nc2cc(-c3ccccc3)sc12	none (no result: RORgamma inh, PKM2 activator, Gal4-VP16 FLuc)
Cc1c(CCOC(=O)c2cc([N+](=O)[O-])cc([N+](=O)[O-])c2)sc[n+]1CC(=O)c1ccc(Br)cc1	RORgamma inh 4µM
CCN(CC(=O)NC(C)C)Cc1nc2sc3c(c2c(=O)[nH]1)CCC3	RORgamma inh 1.12µM, Gal4-VP16 FLuc 4.47µM
Cc1cccc2nc(CSc3nc4cc([N+](=O)[O-])ccc4s3)cn12	RORgamma inh 20µM, Gal4-VP16 FLuc inconclusive
Cc1ccccc1NC1=C(Cl)C(=O)OC1OC(=O)c1ccco1 (stereo not drawn)	RORgamma inh 10µM
Cc1cnc(CNc2ncncc2-c2ccc(N(C)C)cc2)cn1	none (no result: PKM2 activator, CtBP-E1A inh, Six1-Eya2 blk)
O=C(Nc1nc2ccccc2[nH]1)c1ccccc1	RORgamma inh 6.3µM, Gal4-VP16 FLuc 7.9µM
Cc1cc(C)c(C(=O)NNC(=O)c2cccnc2)c(C)c1	none
Cc1ccc(-c2cc(C(=O)N/N=C/c3ccc([N+](=O)[O-])o3)c3ccccc3n2)o1	RORgamma inh 13µM, Six1-Eya2 blk inconclusive, Gal4-VP16 FLuc inconclusive (no result: PKM2 activator)
C/C(=N\NC(=S)Nc1ccc(C)c(C)c1)c1ccc(N2CCOCC2)cc1	RORgamma inh 14µM, CtBP-E1A inh inconclusive, Six1-Eya2 blk inconclusive, Gal4-VP16 FLuc inconclusive
S=C(NCc1ccco1)N/N=C/c1ccccc1Cl	RORgamma inh 11µM, Gal4-VP16 FLuc inconclusive
COc1ccc2cc(C(N)=O)/c(=N\NC(=O)c3ccccc3)oc2c1	RORgamma inh 13µM, Gal4-VP16 FLuc inconclusive (no result: PKM2 activator)
